The list is not random: actives were taken first. Their share in the collection is about 1.7%.
GLP-1R agonist: agonists of human GLP-1 receptor. P43220. HEK293 GLP-1R CRE-luciferase, luminescence, 4-6 h; cells express a hypersensitive GLP-1R form. Potency, µM (top dose mostly 45.6 µM), without a hit: at the highest dose activation, hits mostly activators. actives 0.007% (n = 380,000); also: % of control where 0% means no effect
Target sequence (P43220 whole entry, looked up): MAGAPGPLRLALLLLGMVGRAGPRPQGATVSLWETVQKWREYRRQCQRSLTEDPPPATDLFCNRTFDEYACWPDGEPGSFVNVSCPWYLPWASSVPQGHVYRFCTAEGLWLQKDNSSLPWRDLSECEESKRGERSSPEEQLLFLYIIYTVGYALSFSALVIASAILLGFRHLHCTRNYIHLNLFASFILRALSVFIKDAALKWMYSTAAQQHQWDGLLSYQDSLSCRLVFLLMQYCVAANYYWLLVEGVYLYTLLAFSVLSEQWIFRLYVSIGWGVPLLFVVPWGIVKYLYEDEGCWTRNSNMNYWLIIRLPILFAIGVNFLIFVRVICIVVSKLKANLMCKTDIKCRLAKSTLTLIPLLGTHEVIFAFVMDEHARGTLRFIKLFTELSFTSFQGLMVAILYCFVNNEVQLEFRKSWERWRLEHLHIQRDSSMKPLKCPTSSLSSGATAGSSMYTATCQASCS
GLP1R cytotox: cytotoxicity in counter-screen for GLP-1R inverse agonists; HEK293 cAMP-luciferase reporter cells, luminescence, 24 h; Potency, µM (titrated, usually from 38.3 µM), for inactives: at the highest dose activity change, negative = inhibition, hits mostly inhibitors; actives 0.13% (n = 410,000); AID 624418;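 also: loss of luciferase light is scored as toxicity; % is scaled to controls: 0 for no effect and ±100 for the full control effect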
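1536-well qHTS counterscreen of the MLSMR; 200 cells/uL, 12 h pre-incubation, 23 nL cpd, 24 h at 37 deg C 5% CO2, luciferase detection reagent, 12 min RT, luminescence. Inhibition = undesired.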
PTHR1 ag: activates the human parathyroid hormone receptor PTHR1. Q03431. HEK293 GP2 PTHR1 cells, GloSensor cAMP luminescence, 1 h. Potency, µM (doses to about 115 µM), for inactives: top-dose activation, most hits filed as activators. actives 0.075% (n = 410,000). AID 743266; also: nearly all actives have a fitted effect of over 55% in size
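HEK-293-derived GP2 cells expressing PTHR1 and a GloSensor cAMP reporter, 3,000/well, plated overnight, given luciferin plus IBMX (each 0.5 mM as added) for 1 h at 37 °C, then compound for 1 h at 37 °C. Luminescence was read after 15 min at room temperature.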
RGS4 inhibitor: blocks human RGS4-accelerated GTP hydrolysis | Transcreener GDP fluorescence polarization, RGS4-accelerated GTP hydrolysis | Potency, µM (top dose mostly 114 µM), inactives show at the highest dose activity change, negative = inhibition, actives largely listed as inhibitors | actives 0.039% (n = 390,000) | AID 504845; also: % is scaled to controls: 0 for no effect and ±100 for the full control effect; nearly all actives have a fitted effect of over 75% in size
Target sequence (P49798 whole entry, looked up): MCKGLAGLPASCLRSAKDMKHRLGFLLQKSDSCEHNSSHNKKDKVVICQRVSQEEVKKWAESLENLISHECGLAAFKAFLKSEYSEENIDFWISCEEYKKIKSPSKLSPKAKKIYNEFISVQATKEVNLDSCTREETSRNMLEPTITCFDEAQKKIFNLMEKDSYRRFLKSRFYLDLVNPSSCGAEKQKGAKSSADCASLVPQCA
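MLSMR compounds (23 nl, pin-transferred) preincubated 10 min at room temperature with a 500nM (2x) first reagent, then RGS4 at 900nM (2x) plus Transcreener GDP mix added; fluorescence polarization (620/688 nm) read before and after 90 min at 30 °C.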
GLP-1R inv ag: acts as inverse agonist at human GLP-1 receptor | P43220 | HEK293 GLP-1R CRE-luciferase, luminescence, 24 h; GLP-1R form is constitutively active | Potency, µM (titrated, usually from 38.3 µM), inactives show at the highest dose activity change, negative = inhibition, usual class: inhibitors | actives 1.6% (n = 410,000); also: % is scaled to controls: 0 for no effect and ±100 for the full control effect; nearly all actives have a fitted effect of over 55% in size
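Stable HEK293 clone (constitutively active GLP-1R + cAMP-response luciferase); 200 cells/uL plated, 12 h pre-culture, compound 24 hr, 37 deg C/5% CO2; detection reagent 12 min RT; luminescence.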
The depositor's hits bear a star; i = inactive; u = inconclusive; x = no result shown; ! = not active in a repeat; [ ] = dose if it differs, or a comment. Calls follow the shape of the dose curve; as a rule, active = well fitted curve in the direction sought with a large enough effect; inconclusive = small, poorly fitted or top-dose-only effect, or another doubt; inactive = no such curve, though single readings can be large; an effect the other way counts as inactive or inconclusive. Potency is read from the fitted curve at half-maximal effect.

SMILES	GLP-1R agonist	GLP1R cytotox	PTHR1 ag	RGS4 inhibitor	GLP-1R inv ag
CCCCCCCn1c(=N)n(CC(O)c2ccco2)c2ccccc21 (stereo not given)	4.1%	u	-20.3%	-29.5%	11.2µM*
O=C(Cn1cc(S(=O)(=O)Cc2ccccc2Cl)c2ccccc21)Nc1ccc(F)cc1F	x	-3.1%	-12.9%	10.0%	u
CC(=O)c1ccc(NC(=O)CSc2nccn2Cc2ccc3c(c2)OCO3)cc1	x	-3.3%	-20.7%	-4.7%	5.9%
COc1ccc(C(=O)NNC(=O)OC(C)(C)C)cc1	2.5%	2.8%	i	-2.5%[11.4 µM]	1.0%
S=C(NCc1cccs1)Nc1cccc(Cl)c1	-5.4%	-21.9%	i	-25.9%	0.0%
Cc1c(C(=O)N2CCC(Cc3ccccc3)CC2)cccc1[N+](=O)[O-]	4.0%	1.5%[7.66 µM]	-33.7%	u	-14.4%[7.66 µM]
O=C1/C(=C/c2cccc(Br)c2)SC(=S)N1CCC(=O)N(CCO)c1ccccc1	-0.5%	15.9%	i	-19.3%	11.2µM*
COc1ccc2c(c1)-c1nc(NC(=O)c3cc(OC)c(OC)c(OC)c3)sc1CC2	x	u	u	-21.3%	10µM*
Cc1cc(C(=O)COC(=O)C2=COCCO2)c(C)n1-c1ccc2c(c1)OCO2	0.0%	-15.2%	-3.4%[57.5 µM]	-32.6%[56.9 µM]	u
CCCSc1ncc(Cl)c(C(=O)Nc2c(C(=O)Nc3ccc(C)cc3)oc3ccccc23)n1	x	7.8%	-25.0%	2.0%	12.2%
Cc1c(C(=O)NCc2ccc(F)cc2)c(-c2ccccc2)nn1-c1ccccc1	4.9%	1.7%	-11.3%[57.5 µM]	-1.0%[11.4 µM]	5.01µM*
O=C(CCN1C(=O)/C(=C\c2ccccc2)SC1=S)N1CCOCC1	-0.1%	u	i	-15.1%	6.0%
CSc1ccccc1NC(=O)CN(C)Cc1ccc(Br)cc1	17.4%	10.9%	i	17.3%	7.08µM*
CC(C)(C)OC(=O)NCCCCCc1nnc(SCc2c(F)cccc2Cl)o1	13.9%	-1.8%	-0.8%	-30.1%	10µM*
Cc1cccc(OCCCCn2c(C3CC(=O)N(c4ccc(C)cc4C)C3)nc3ccccc32)c1 (stereo not given)	x	-27.0%	-29.6%	5.0%	12.6µM*
Cc1cc(C)cc(NS(=O)(=O)c2ccc3[nH]cc(C(=O)NC4CCCCC4)c(=O)c3c2)c1	x	-17.9%	-2.3%	-11.9%	7.08µM*
Cc1nc2nc(SCc3ccc(F)cc3Cl)nn2c(C)c1Cc1ccccc1	x	9.3%	i	12.5%	u
CCOc1cccc(C(=O)Nc2nc3c(s2)CC(C(C)(C)C)CC3)c1 (stereo not given)	x	1.2%	i	0.1%	u
CC(C)(C)c1ccc(/C=N/OCC(=O)NCc2ccccc2)cc1	15.3%	19.9%	-9.3%	3.3%	8.91µM*
Clc1ccc(/C=N\Nc2ccccc2)cc1	-4.8%	-15.7%	-0.5%	-3.0%	3.98µM*
CCCCCCCNC(=O)c1cc(-c2ccncc2)nc2ccccc12	7.6%	-0.9%	-5.1%	1.5%	u
CCc1ccc(Sc2cc(C(=O)NCc3cccc(OC)c3)c3ccccc3n2)cc1	-7.3%	-7.4%	-24.0%	-5.2%	10µM*
NC(N)=N/N=C/c1ccc(Br)cc1	-4.8%	u	i	-0.8%	5.01µM*
COc1cccc2c1C(CCCC(=O)O)CCC2 (stereo not given)	5.0%	-0.3%	-8.6%	-10.1%	9.0%
O=C(/C=C/c1cccc2ccccc12)c1ccncc1	-34.6%	u	-93.9%	u	8.91µM*
SMILES	GLP-1R agonist	GLP1R cytotox	PTHR1 ag	RGS4 inhibitor	GLP-1R inv ag
CN(C)c1cccc(C(=O)Nc2nc3ccccc3[nH]2)c1	-4.5%	1.8%	-92.1%	1.3%	3.55µM*
CCCCN1C(=S)NC[C@@H]1Cc1cccc2ccccc12	14.2%	u	-65.9%	-45.6%	u
Cc1cccc(OCc2nnc(SCCC(=O)O)n2-c2ccccc2)c1	-5.4%	2.0%	i	1.0%	9.2%
COc1ccc(C2CC(O)(c3ccccc3)Oc3cc(OC)c(OC)c(OC)c32)cc1 (stereo not given)	16.3%	-3.7%	-18.3%	16.5%	u
CCCCCOc1ccc(CSCCNC(=S)Nc2ccccc2)cc1	-3.6%	-6.5%[1.53 µM]	-20.9%	-6.4%	u
CC(NC(=O)CSCc1ccc(Br)cc1)c1ccccc1 (stereo not given)	14.4%	1.3%	-44.4%	48.2%	7.08µM*
COc1ccc(Cl)cc1NC(=O)CN(C)C(=O)c1sc2ccccc2c1Cl	20.8%	-32.8%	-17.4%	2.2%	5.62µM*
O=C(/C=C/c1ccc2c(c1)OCO2)NCCSCc1c(Cl)cccc1Cl	-0.5%	0.3%	-4.2%	-17.7%	10µM*
CCCCN1CC(c2nc3ccccc3n2CCCCOc2cc(C)cc(C)c2)CC1=O (stereo not given)	x	-10.7%	-21.0%	10.7%	10µM*
O=C(Nc1c(-c2ccccc2)nc2ccccn12)c1ccccc1	-2.9%	5.3%	-13.9%	-2.7%	-1.6%
CC(C)(C)c1nnc(N/N=C/c2cc(Br)ccc2O)n(N)c1=O	-17.7%	u	-31.1%	-0.5%	3.55µM*
O=C(COC(=O)Cn1cnc2ccccc2c1=O)Nc1ccccc1OC(F)F	5.9%	3.3%	i	8.2%	1.1%
CC(=O)c1ccc(NC(=O)Cn2c(=O)cc(C)c3c(C)nn(-c4cccc(F)c4)c32)cc1	x	13.2%	i	2.4%	6.4%
Cc1nc(N2CCCCC2C)c2c(C)c(C(=O)Nc3cccc(C(F)(F)F)c3)sc2n1 (stereo not given)	4.0%	u	-22.9%	-8.6%	10µM*
O=C(NC(c1ccccc1)c1ccc2ccccc2n1)C1CCN(CCOc2ccc(Cl)cc2)CC1 (stereo not given)	-20.1%	-5.2%	-93.4%	x	11.2µM*
O=C(c1ccc(CN2CCc3ccccc3C2)cc1)N1CCN(c2ccc(F)cc2)CC1	-0.4%	-28.3%	-22.5%	-28.6%	2µM*
OC1(c2ccccc2)CC(c2ccccc2)c2ccccc2O1 (stereo not given)	0.9%	u	-36.2%	-4.6%	11.2µM*
CCOC(=O)c1ccc(N/C(=N\S(=O)(=O)c2ccccc2C)c2ccccc2)cc1	-0.9%	-16.8%	-4.9%[57.5 µM]	-11.7%	u
Cc1ccccc1CNC(=O)CCSCc1cnn(-c2ccccc2)c1-n1cccc1	x	-4.3%	-26.8%	-3.5%	10µM*

Screening results (PubChem)
